Several values for one entry are separate records, joined by “and”; a condition that tells them apart may be missing. Equal entries are not always repeated. Some compounds were tested as several samples or in several runs, with calls that do not always agree. Activity calls are given as the source filed them. Where a call stands in place of a potency, no number is given. Unless noted, calls follow the shape of the dose curve; as a rule, active = well fitted curve in the direction sought with a large enough effect in the repeat runs; inconclusive = weak or mixed curves; inactive = no such curve, though single readings can be large; an effect the other way counts as inactive or inconclusive.
Columns and labels:
[1] = qHTS assay to identify small molecule antagonists of the thyroid receptor (TR) signaling pathway - cell viability counter screen (AID 743064); also: nearly all actives have a fitted effect of over 50% in size; also: potency is read from the fitted curve at half-maximal effect
Procedure, shortened: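 Same-well viability check: GH3.TRE-Luc cells stimulated with 1 nM T3 alongside test compound for 23.5 h, followed by CellTiter-Fluor fluorescence.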

[2] = qHTS assay to identify small molecule antagonists of the thyroid receptor (TR) signaling pathway (AID 743065); also: nearly all actives have a fitted effect of over 55% in size; also: potency is read from the fitted curve at half-maximal effect
Procedure, shortened: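 GH3.TRE-Luc rat pituitary cells (two TREs driving luciferase) were dosed with compound, then stimulated with 1 nM T3 (final) for 23.5 h at 37 C. ONE-Glo luminescence was the read-out, with CellTiter-Fluor fluorescence as the cytotoxicity counter-screen.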

[3] = tested on: thyroid hormone receptor (rat, GH3 cells); experiment: qHTS assay to identify small molecule agonists of the thyroid receptor (TR) signaling pathway (AID 743066; calls by dose curve)
[4] = biological target: Estrogen receptor (Homo sapiens) (UniProt P03372); experiment: qHTS assay to identify small molecule antagonists of the estrogen receptor alpha (ER-alpha) signaling pathway (AID 743069; active = well fitted curve in the direction sought with a large enough effect in the signal ratio in the repeat runs, not every such curve was filed as active; inconclusive = weak or mixed curves, or effect the other way; inactive = no such curve, though single readings can be large or run the other way; the % refers to the signal ratio; also: potency is read from the fitted curve at half-maximal effect)
Estrogen receptor (Homo sapiens), sequence (P03372 whole entry, looked up): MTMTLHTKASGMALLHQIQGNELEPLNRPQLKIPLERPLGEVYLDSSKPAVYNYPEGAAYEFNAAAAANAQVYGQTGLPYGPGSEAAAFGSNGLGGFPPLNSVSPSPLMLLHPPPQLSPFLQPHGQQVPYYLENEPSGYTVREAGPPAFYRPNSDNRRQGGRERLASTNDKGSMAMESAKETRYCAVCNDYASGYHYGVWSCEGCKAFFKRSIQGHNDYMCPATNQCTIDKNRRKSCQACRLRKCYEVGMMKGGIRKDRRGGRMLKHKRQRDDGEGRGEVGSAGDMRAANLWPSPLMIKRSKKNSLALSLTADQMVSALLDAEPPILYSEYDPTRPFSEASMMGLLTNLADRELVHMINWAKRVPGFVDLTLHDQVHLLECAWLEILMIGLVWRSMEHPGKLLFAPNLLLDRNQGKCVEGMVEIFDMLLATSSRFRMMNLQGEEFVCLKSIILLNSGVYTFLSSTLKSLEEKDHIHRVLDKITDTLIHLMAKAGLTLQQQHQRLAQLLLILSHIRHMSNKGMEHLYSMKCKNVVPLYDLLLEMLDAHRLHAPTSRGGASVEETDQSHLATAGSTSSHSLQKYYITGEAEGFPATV
Procedure, shortened: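 In this cell-based reporter format, GripTite HEK293 cells harbouring ER-alpha-UAS-bla were grown overnight with 2% charcoal-stripped FBS, dosed with DMSO-dissolved compounds, then challenged with 17beta-estradiol. After 18 hr at 37C, beta-lactamase activity was detected by FRET fluorescence.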

[5] = qHTS assay to identify small molecule antagonists of the estrogen receptor alpha (ER-alpha) signaling pathway - cell viability counter screen (AID 743074; calls by dose curve; also: nearly all actives have a fitted effect of over 45% in size)
[6] = biological target: Estrogen receptor (Homo sapiens) (UniProt P03372); experiment: qHTS assay to identify small molecule agonists of the estrogen receptor alpha (ER-alpha) signaling pathway (AID 743075; calls by dose curve)
[7] = qHTS assay to identify small molecule antagonists of the estrogen receptor alpha (ER-alpha) signaling pathway using the BG1 cell line - cell viability counter screen (AID 743081);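 also: compound given together with 17beta-estradiol as the ER stimulus; nearly all actives have a fitted effect of over 45% in size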; also: potency is read from the fitted curve at half-maximal effect
[8] = biological target: Aromatase (Homo sapiens) (UniProt P11511); experiment: qHTS assay to identify aromatase inhibitors (AID 743083); also: nearly all actives have a fitted effect of over 55% in size; also: potency is read from the fitted curve at half-maximal effect
Aromatase (Homo sapiens), sequence (P11511 whole entry, looked up): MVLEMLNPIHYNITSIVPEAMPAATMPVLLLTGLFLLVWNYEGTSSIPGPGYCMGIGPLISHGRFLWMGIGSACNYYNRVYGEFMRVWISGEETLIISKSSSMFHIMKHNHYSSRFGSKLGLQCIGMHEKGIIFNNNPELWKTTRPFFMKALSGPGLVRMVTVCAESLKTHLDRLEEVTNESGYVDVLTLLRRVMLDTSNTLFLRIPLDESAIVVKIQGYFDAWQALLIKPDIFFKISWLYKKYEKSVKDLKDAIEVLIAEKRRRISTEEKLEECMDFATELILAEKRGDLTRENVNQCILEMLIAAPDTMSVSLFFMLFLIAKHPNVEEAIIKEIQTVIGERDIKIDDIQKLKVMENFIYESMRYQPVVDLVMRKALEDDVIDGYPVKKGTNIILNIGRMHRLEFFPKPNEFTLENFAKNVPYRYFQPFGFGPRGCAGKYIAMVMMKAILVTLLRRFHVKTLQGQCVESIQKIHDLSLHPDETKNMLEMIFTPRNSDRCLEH

[9] = qHTS assay to identify aromatase inhibitors - cell viability counter screen (AID 743084);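 also: cells stimulated with testosterone during compound exposure; nearly all actives have a fitted effect of over 55% in size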; also: potency is read from the fitted curve at half-maximal effect
[10] = qHTS assay to identify small molecule that activate the aryl hydrocarbon receptor (AhR) signaling pathway - cell viability counter screen (AID 743086); also: nearly all actives have a fitted effect of over 45% in size; also: potency is read from the fitted curve at half-maximal effect
Procedure, shortened: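 HepG2-AhR-luc (HG2L7.5c1) cells, 4000/well, treated 24 h at 37 C with compound; viability measured as CellTiter-Fluor fluorescence after 30 min in the same wells as the luciferase read.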

[11] = biological target: Peroxisome proliferator-activated receptor gamma (Homo sapiens) (UniProt P37231); experiment: qHTS assay to identify small molecule agonists of the peroxisome proliferator-activated receptor gamma (PPARg) signaling pathway (AID 743094; active = well fitted activation curve with a large enough effect in the signal ratio in the repeat runs, not every such curve was filed as active; inconclusive = weak or mixed curves, or effect the other way; inactive = no such curve, though single readings can be large or run the other way; the % refers to the signal ratio)
Peroxisome proliferator-activated receptor gamma (Homo sapiens), sequence (P37231 whole entry, looked up): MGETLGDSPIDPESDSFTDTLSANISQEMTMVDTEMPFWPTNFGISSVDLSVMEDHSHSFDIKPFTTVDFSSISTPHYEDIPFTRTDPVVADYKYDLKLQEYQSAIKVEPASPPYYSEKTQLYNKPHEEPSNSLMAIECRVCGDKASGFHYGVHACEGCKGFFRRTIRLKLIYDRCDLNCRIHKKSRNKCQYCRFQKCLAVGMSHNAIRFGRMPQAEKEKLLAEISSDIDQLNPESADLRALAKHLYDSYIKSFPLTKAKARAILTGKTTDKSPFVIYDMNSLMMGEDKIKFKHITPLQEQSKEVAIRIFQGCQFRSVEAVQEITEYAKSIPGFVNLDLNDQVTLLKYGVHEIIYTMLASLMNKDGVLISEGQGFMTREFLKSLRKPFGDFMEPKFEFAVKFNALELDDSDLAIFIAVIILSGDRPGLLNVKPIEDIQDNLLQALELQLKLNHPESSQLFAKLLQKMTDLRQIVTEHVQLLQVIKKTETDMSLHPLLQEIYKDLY
Procedure, shortened: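 Fluorescence-based beta-lactamase readout in HEK293H PPARg UAS-bla cells after 17 h compound exposure (37C) and 1 h B/G FRET substrate incubation at room temperature.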

[12] = qHTS assay for small molecule agonists of the antioxidant response element (ARE) signaling pathway - cell viability counter screen (AID 743203; calls by dose curve; also: nearly all actives have a fitted effect of over 55% in size)
Procedure, shortened: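 Parallel cytotoxicity read-out for the ARE-bla screen: HepG2 reporter cells, 16 hrs with compounds, then CellTiter-Glo luminescence.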

[13] = qHTS assay for small molecule activators of the heat shock response signaling pathway - cell viability counter screen (AID 743209); also: nearly all actives have a fitted effect of over 50% in size
Procedure, shortened: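 To flag cytotoxic compounds, HSE-bla HeLa cells plated at 1500 cells/well were dosed for 5 h at 37 C, followed by the reporter FRET read and then CellTiter-Glo, with luminescence recorded 30 min after reagent addition.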

[14] = biological target: Estrogen receptor (Homo sapiens) (UniProt P03372); experiment: qHTS assay to identify small molecule agonists of the estrogen receptor alpha (ER-alpha) signaling pathway using the BG1 cell line (AID 743079); conditions: BG1Luc4E2 cells, ERE-luciferase agonist, 22 h; activation: at 70.3 µM (top of the series); also: nearly all actives have a fitted effect of over 20% in size; also: potency is read from the fitted curve at half-maximal effect
[15] = qHTS assay to identify small molecule antagonists of the estrogen receptor alpha (ER-alpha) signaling pathway using the BG1 cell line (AID 743080; calls by dose curve;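 also: BG1 cells stimulated with 17beta-estradiol alongside compound; nearly all actives have a fitted effect of over 25% in size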; also: potency is read from the fitted curve at half-maximal effect)
Procedure, shortened: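 Quantitative HTS on the Tox21 10K library: BG1 cells with endogenous ER-alpha and ERE-luciferase reporter, 17beta-estradiol stimulation, 21.5 h compound exposure, luminescence endpoint with parallel fluorescence cytotoxicity counter-read.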

[16] = biological target: Aryl hydrocarbon receptor (Homo sapiens) (UniProt P35869); experiment: qHTS assay to identify small molecule that activate the aryl hydrocarbon receptor (AhR) signaling pathway (AID 743085); also: nearly all actives have a fitted effect of over 15% in size; also: potency is read from the fitted curve at half-maximal effect;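 as to activation: HG2L7.5c1 human HepG2 liver cells with stably integrated DRE-driven firefly reporter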
Aryl hydrocarbon receptor (Homo sapiens), sequence (P35869 whole entry, looked up): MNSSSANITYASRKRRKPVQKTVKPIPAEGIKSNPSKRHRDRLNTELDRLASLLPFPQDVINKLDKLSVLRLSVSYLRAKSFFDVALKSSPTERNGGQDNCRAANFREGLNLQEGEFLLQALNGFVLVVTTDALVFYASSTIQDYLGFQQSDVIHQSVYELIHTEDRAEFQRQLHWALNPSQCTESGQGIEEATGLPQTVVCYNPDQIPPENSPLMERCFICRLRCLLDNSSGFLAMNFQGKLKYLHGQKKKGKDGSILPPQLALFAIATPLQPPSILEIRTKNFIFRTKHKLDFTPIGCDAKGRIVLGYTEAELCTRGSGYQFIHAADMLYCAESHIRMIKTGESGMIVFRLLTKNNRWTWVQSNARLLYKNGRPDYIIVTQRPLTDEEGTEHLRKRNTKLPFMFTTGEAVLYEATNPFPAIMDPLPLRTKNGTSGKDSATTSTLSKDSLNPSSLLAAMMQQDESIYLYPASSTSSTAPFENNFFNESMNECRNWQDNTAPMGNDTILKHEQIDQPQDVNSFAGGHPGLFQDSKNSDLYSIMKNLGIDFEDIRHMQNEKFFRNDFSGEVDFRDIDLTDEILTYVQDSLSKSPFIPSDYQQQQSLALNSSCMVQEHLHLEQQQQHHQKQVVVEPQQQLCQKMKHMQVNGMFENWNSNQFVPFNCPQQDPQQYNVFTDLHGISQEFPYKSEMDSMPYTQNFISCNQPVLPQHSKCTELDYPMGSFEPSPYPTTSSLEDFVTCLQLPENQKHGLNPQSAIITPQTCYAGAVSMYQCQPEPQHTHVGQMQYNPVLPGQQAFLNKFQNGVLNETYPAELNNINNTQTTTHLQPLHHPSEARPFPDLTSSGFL
Procedure, shortened: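 Reporter assay in engineered HepG2 line HG2L7.5c1, whose plasmid carries twenty dioxin responsive elements upstream of firefly luciferase. Treatment lasted 24 h at 37C; ONE-Glo luminescence gauged induction.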

[17] = biological target: Peroxisome proliferator-activated receptor gamma (Homo sapiens) (UniProt P37231); experiment: qHTS assay to identify small molecule antagonists of the peroxisome proliferator-activated receptor gamma (PPARg) signaling pathway (AID 743191; calls by dose curve; also: nearly all actives have a fitted effect of over 30% in size; also: potency is read from the fitted curve at half-maximal effect)
Procedure, shortened: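 GeneBLAzer PPARg UAS-bla HEK293H cells, 5 h post-plating, exposed to compounds 17 h at 37C. LiveBLAzer B/G FRET substrate added for 1 h at room temperature; beta-lactamase reporter read by fluorescence intensity.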

[18] = qHTS assay to identify small molecule antagonists of the peroxisome proliferator-activated receptor gamma (PPARg) signaling pathway - cell viability counter screen (AID 743194); also: nearly all actives have a fitted effect of over 55% in size
Procedure, shortened: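 Cytotoxicity counter screen in PPARg-bla HEK293H cells, same wells as reporter assay. Compounds plus 50 nM rosiglitazone (final) for 17 h at 37 C, then viability read by CellTiter-Glo luminescence.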

[19] = qHTS assay for small molecule agonists of the antioxidant response element (ARE) signaling pathway (AID 743202; active = well fitted activation curve with a large enough effect in the signal ratio in the repeat runs, not every such curve was filed as active; inconclusive = weak or mixed curves, or effect the other way; inactive = no such curve, though single readings can be large or run the other way; the % refers to the signal ratio; also: potency is read from the fitted curve at half-maximal effect)
Procedure, shortened: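 HepG2 ARE-bla cells; 16 h treatment at 37 C; FRET-based beta-lactamase fluorescence read after 2 h substrate incubation at room temperature.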

[20] = qHTS assay for small molecule activators of the heat shock response signaling pathway (AID 743210; active = well fitted activation curve with a large enough effect in the signal ratio in the repeat runs, with a control signal flat, not every such curve was filed as active; inconclusive = weak or mixed curves; the % refers to the signal ratio;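 also: HeLa cells with beta-lactamase reporter driven by heat shock elements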)
Procedure, shortened: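 Following overnight attachment, HSE-bla HeLa cells received test compounds for 5 h at 37 C; beta-lactamase activity was then detected via FRET substrate fluorescence.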

Row | SMILES | Potency [1] | Potency [2] | outcome [3] | Potency [4] | Potency [5] | Potency [6] | Potency [7] | Potency [8] | Potency [9] | Potency [10] | Potency [11] | Potency [12] | Potency [13] | Potency [14] | Potency [15] | Potency [16] | Potency [17] | Potency [18] | Potency [19] | Potency [20]
1 | Oc1cc2c(cc1O)[C@H]1c3ccc(O)c(O)c3OC[C@@]1(O)C2 | 61.9 µM (active) | 49.2 µM (active) | inactive | inactive | inactive | inactive | 49.2 µM (active) | 24.6 µM (active) | 24.6 µM (active) | 27.6 µM (active) | inactive | inactive | inactive | – | – | – | – | – | – | –
2 | O=C(Cn1ccnc1[N+](=O)[O-])NCCO | inactive | inactive | inactive | inactive | – | inactive | inactive | inactive | inactive | inactive | inactive | inactive | inactive | inactive | inactive | inactive | inactive | inactive | inactive | –
3 | CCOC(C)=O | inactive | inactive | inactive | inactive | inactive | inactive | inactive | inactive | inactive | inactive | inactive | inactive | inactive | inactive | inactive | – | inactive | – | inactive | inactive
4 | O=C(OCC(O)CO)c1ccccc1Nc1ccnc2cc(Cl)ccc12 (stereo unspecified) | inactive | inactive | inactive | – | inactive | inactive | inactive | inactive | inactive | inactive | inactive | inactive | – | inactive | inactive | – | – | inactive | 11.9 µM (active) | –
5 | C/C=C/C=C/C=O | inactive | inactive | inactive | inactive | – | inactive | inactive | inactive | inactive | inactive | inactive | inactive | inactive | inactive | inactive | inactive | inactive | – | – | –
6 | CC1(C)[C@H](C(=O)O)N2C(=O)C[C@H]2S1(=O)=O | inactive | inactive | inactive | – | inactive | inactive | inactive | inactive | inactive | inactive | – | inactive | inactive | inactive | inactive | inactive | – | inactive | – | inactive
7 | C(=C\c1ccccc1)/c1ccccc1 | inactive | inactive | inactive | inactive | inactive | inactive | inactive | inactive | inactive | inactive | inactive | inactive | inactive | 60.6 µM (active) | – | 76.3 µM (active) | inactive | – | – | inactive
8 | C=C1C[C@@]23CC[C@H]4[C@@](C)(CCC[C@@]4(C)C(=O)O[C@@H]4O[C@H](CO)[C@@H](O)[C@H](O)[C@H]4O)[C@@H]2CC[C@]1(O[C@@H]1O[C@H](CO)[C@@H](O)[C@H](O[C@@H]2O[C@H](CO)[C@@H](O)[C@H](O)[C@H]2O)[C@H]1O[C@@H]1O[C@H](CO)[C@@H](O)[C@H](O)[C@H]1O)C3 | inactive | inactive | inactive | inactive | inactive | inactive | – | inactive | inactive | inactive | inactive | inactive | inactive | inactive | inactive | inactive | – | inactive | inactive | inactive
9 | O=C=Nc1cccc(C(F)(F)F)c1 | 60.7 µM (active) | 54.1 µM (active) | inactive | – | inactive | inactive | inactive | – | inactive | inactive | inactive | inactive | inactive | inactive | inactive | – | – | – | – | inactive
10 | CC(CO)CO | inactive | inactive | inactive | inactive | inactive | inactive | inactive | inactive | inactive | inactive | – | inactive | inactive | inactive | inactive | inactive | – | – | inactive | inactive
11 | CN1C(C(=O)Nc2ccccn2)=C(O)c2sccc2S1(=O)=O | inactive | inactive | inactive | inactive | inactive | inactive | – | inactive | inactive | inactive | inactive | inactive | inactive | inactive | inactive | inactive | inactive | – | inactive | –
12 | Clc1ccc(Nc2nnc(Cc3ccncc3)c3ccccc23)cc1 | inactive | 13.3 µM (active) | inactive | 26.8 µM [inconclusive] (active) and inactive | inactive | inactive | inactive | 5.31 µM (active) and 13.3 µM (active) | inactive | – | inactive | – | inactive | inactive | 21.1 µM (active) and 26.6 µM (active) | 1.5 µM (active) and 841 nM (active) | – | – | 21.1 µM (active) | inactive
13 | Nc1ccc(N=Nc2ccccc2)c(N)c1 | 53.3 µM (active) | inactive | inactive | inactive | inactive | inactive | 26.7 µM (active) | inactive | 30 µM (active) | 26.7 µM (active) | inactive | inactive | inactive | 0.336 µM (active) | – | 30 µM (active) | 42.7 µM (active) | – | – | –
14 | CCOc1ccccc1O[C@H](c1ccccc1)[C@H]1CNCCO1 | 16.8 µM (active) | 26.6 µM (active) | inactive | inactive | inactive | inactive | inactive | inactive | inactive | – | inactive | inactive | inactive | inactive | inactive | inactive | – | inactive | – | inactive
15 | CCCCCCC(C)(C)C(=O)O | inactive | inactive | inactive | inactive | – | inactive | inactive | inactive | inactive | inactive | inactive | inactive | inactive | inactive | inactive | inactive | inactive | – | inactive | inactive
16 | CCCCN1CCCC1C(=O)Nc1c(C)cc(C)cc1C (stereo unspecified) | inactive | inactive | inactive | – | inactive | inactive | inactive | inactive | inactive | inactive | – | inactive | inactive | inactive | inactive | – | – | inactive | inactive | –
17 | CC[N+](CC)(CCNC(=O)C(=O)NCC[N+](CC)(CC)Cc1ccccc1Cl)Cc1ccccc1Cl | inactive | inactive | inactive | inactive | inactive | inactive | inactive | inactive | inactive | inactive | inactive | – | – | – | inactive | inactive | inactive | – | inactive | –
